Assay outcomes deposited in PubChem by National Center for Advancing Translational Sciences (NCATS).
DRD3 antagonist – D3 dopamine receptor (human) antagonism; D3R cells, DiscoveRx beta-arrestin luminescence, antagonist mode; hits give low values; max response, negative = inhibition, %; 2.5% of 360,000 active; in the data active = max response below about -50%; inconclusive = no clear call, values can overlap the other calls; note: % is set by controls: 0 for no effect and ±100 for the full control effect
Target sequence (P35462 whole entry, looked up): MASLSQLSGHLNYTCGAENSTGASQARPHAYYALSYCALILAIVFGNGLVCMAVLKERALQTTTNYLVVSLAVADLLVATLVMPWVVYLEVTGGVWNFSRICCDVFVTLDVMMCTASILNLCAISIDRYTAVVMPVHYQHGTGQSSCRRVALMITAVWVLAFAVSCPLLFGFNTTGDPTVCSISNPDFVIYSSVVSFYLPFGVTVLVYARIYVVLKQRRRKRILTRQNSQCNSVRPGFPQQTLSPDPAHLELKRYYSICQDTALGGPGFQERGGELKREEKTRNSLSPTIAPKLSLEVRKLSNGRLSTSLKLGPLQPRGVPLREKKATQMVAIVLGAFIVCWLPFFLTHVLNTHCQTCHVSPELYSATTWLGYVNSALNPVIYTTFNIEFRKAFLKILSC
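Cells plated overnight at 1500 cells/well, then exposed to library compounds with dopamine controls for 90 minutes at 37 degrees C. DiscoveRx reagent added for 30–60 minutes at room temperature; luminescence read, quantitative HTS format.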
KB-3-1 tox – KB-3-1 parental cell cytotoxicity; 1.4% of 400,000 active; KB-3-1 viability, CellTiter-Glo ATP luminescence, 72 h; AID 1347075; Potency, µM (series often up to 46.1 µM), usual class: cytotoxic; note: potency is the fitted concentration of half-maximal effect; % is set by controls: 0 for no effect and ±100 for the full control effect; nearly all actives have a fitted effect of over 60% in size
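KB-3-1 parental drug-naive adenocarcinoma cells in DMEM/10% FBS, incubated 72 h at 37 C with pin-transferred compounds across a concentration series. Viability by CellTiter-Glo luminescence; concentration-response curves fitted after normalization.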
KB-V1 MDR tox – kills drug-selected multidrug resistant KB-V1 cells; KB-V1 MDR cells viability, CellTiter-Glo, 72 h; Potency, µM (top dose mostly 46.1 µM), most hits filed as cytotoxic; 3.4% of 400,000 active; note: potency is the fitted concentration of half-maximal effect; % is set by controls: 0 for no effect and ±100 for the full control effect; nearly all actives have a fitted effect of over 60% in size
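Potencies derive from concentration-effect curves fitted to normalized luminescence (CellTiter-Glo) of KB-V1 cells treated for 72 h at 37 degrees C in phenol-red-free DMEM containing 10% FBS.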
SW480 rereplic – induces DNA re-replication in SW480 colon adenocarcinoma cells; 1.8% of 340,000 active; Potency, µM (series often up to 46.1 µM), for inactives: at the top dose re-replication activation, usual class: activators; SW480 DNA re-replication, Hoechst DNA content imaging, 48 h; note: potency is the fitted concentration of half-maximal effect; % of control where 0% means no effect; nearly all actives have a fitted effect of over 55% in size
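Readout is total intensity of Hoechst-stained nuclei, excited at 405 nm and collected at 500-530 nm. Compound treatment lasted 48 hr at 37 C in 5% CO2 before staining.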
D3 ag – D3 dopamine receptor (human) agonism; max activation, %; 0.58% of 410,000 active; D3R DiscoveRx beta-arrestin cells, luminescence, 90 min; P35462; in the data active = max activation above about 30%; note: 0% is about no effect
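Agonist mode: compounds and dopamine controls were applied to plated cells for 90 min at 37 degrees C after an overnight attachment at 1500 cells/well. Luminescent read-out followed 30 - 60 minutes at room temperature with DiscoveRx detection reagent.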
MCF10A rerep – inducers of DNA re-replication in MCF 10A breast cells | Potency, µM (titrated, usually from 46.1 µM), without a hit: at the highest dose activity, positive = re-replication, usual class: activators | AID 624296 | 2.9% of 350,000 active | MCF 10A DNA re-replication, Hoechst nuclear intensity, 48 h; note: potency is the fitted concentration of half-maximal effect; % of control where 0% means no effect; nearly all actives have a fitted effect of over 50% in size
* = called active by the depositor; i = inactive; u = inconclusive; x = no result shown. Only some compounds are listed: those with a hit (about 8.9% of all), similar ones and a draw of the others. Unless noted, calls come from the whole dose curve; as a rule, active = well fitted curve in the direction sought with a large enough effect; inconclusive = small, poorly fitted or top-dose-only effect, or another doubt; inactive = no such curve, though single readings can be large; an effect the other way counts as inactive or inconclusive.

SMILES	DRD3 antagonist	KB-3-1 tox	KB-V1 MDR tox	SW480 rereplic	D3 ag	MCF10A rerep
CCC(C)(C)C1CCc2c(sc(NC(=O)c3ccccc3C(=O)O)c2C#N)C1 (stereo unspecified)	0.5	i	u	14.6%	-3.3	18.4µM*
COc1cc([N+](=O)[O-])ccc1NC(=O)NCC1CCN(Cc2ccc(Cl)cc2)CC1	-72.5*	u	i	u	-16.3	9.4%
COc1ccc2c(c1)C(=NN)c1cc(OC)ccc1-2	5.2	i	10.3µM*	2.4%	-3.5	-5.1%
COc1ccc(S(=O)(=O)N2CCCCCC2)cc1C(=O)OCC(=O)NC(N)=O	5.2	i	i	-7.5%	3.6	3.8%
N#Cc1cc2cc3c(cc2nc1SCC(=O)N1CCOCC1)OCO3	-2.8	i	i	-2.2%	-2.1	1.9%
c1ccc(CN2CCN(c3ncnc4c3[nH]c3ccccc34)CC2)cc1	54.4	18.4µM*	2.59µM*	1.2%	17.3	20.6µM*
O=C(Nc1ccccc1)Nc1nc(-c2ccc(F)cc2)cs1	2.3	i	i	2.1%	6.5	5.4%
CC(=O)N[C@@H]([C@@H](O)[C@H](O)[C@H](O)CO)[C@@H](O)CC(=O)C(=O)O	x	x	x	x	7.9	x
CCCn1c(SCC(=O)N(C)C2CCS(=O)(=O)C2)nc2sc3c(c2c1=O)CCC3 (stereo unspecified)	-6.5	i	23.1µM*	18.4µM*	-0.6	11.2%
CC(C)[C@H](NC(=O)c1ccccc1F)C(=O)OCCN1C(=O)c2ccccc2C1=O	-5.9	i	14.6µM*	0.7%	4.5	-0.8%
O=C(Nc1sc2c(c1C(=O)c1ccccc1)CCCC2)c1cccnc1	2.1	i	i	-2.9%	2.9	12.3%
COCCN1C[C@@H](CO)O[C@@H](n2cnc3c(N4CCCC4)ncnc32)C1	45.7	i	i	x	87.5*	x
CCN(CC)c1cc2c(cc1F)c(=O)c(S(=O)(=O)c1cccc(C)c1)cn2C	x	x	x	x	-19.5	x
COc1ccc(NC(=S)NC(=NS(=O)(=O)c2ccc(Cl)cc2)c2ccccc2)cc1	3.2	20.6µM*	i	u	-7.9	u
Cc1cc(Sc2nc(N)ncc2[N+](=O)[O-])ncn1	-60.2*	16.4µM*	i	u	-7.4	u
COc1cc(OC)cc(-c2c(C#Cc3ccsc3)c3cc(-c4ccc(OC)c(F)c4)ccc3n2C)c1	1.3	i	i	1.0%	50.0*	26.7%
Cc1csc(NC(=O)CSc2nncn2C)n1	-63.4*	i	i	-2.2%	-5.6	6.7%
CC1=Nc2cc(C(=O)NC3CCCC3)ccc2Sc2ccc(Br)cc21	x	u	u	x	-4.5	x
CN(C)CCC=C1c2ccccc2C(C)(C)c2ccccc21	x	x	x	u	-16.5	29.9µM*
O=C1C(Nc2cccc(O)c2)=C(N2CCCCC2)C(=O)c2ccccc21	u	u	i	1.2%	-14.0	3.3%
COc1cc(C(=O)OCC(=O)N2CCCCCC2)c([N+](=O)[O-])cc1OC	34.7	i	u	-8.6%	1.4	-2.3%
CNc1ccc(C=C2C=Cc3ccccc32)cc1	-25.2	i	i	2.6%	-1.1	0.6%
Cc1ccc(NC(=O)C2CCN(c3ncnc4c3nc3n4CCCCC3)CC2)cc1Cl	-24.3	u	i	u	1.5	14.6µM*
O=C1c2c(O)ccc(O)c2C(=O)c2c(NCCNCCO)ccc(NCCNCCO)c21	-19.4	0.651µM*	20.6µM*	-9.1%	-14.9	-3.5%
CCc1ccccc1NC(=O)CN(C)Cc1nc(N)nc(Nc2ccccc2C)n1	-13.4	i	3.26µM*	5.6%	1.8	4.0%
SMILES	DRD3 antagonist	KB-3-1 tox	KB-V1 MDR tox	SW480 rereplic	D3 ag	MCF10A rerep
COc1ccccc1N1CCN(C(CNC(=O)C(=O)NCCCN(C)C)c2cccnc2)CC1 (stereo unspecified)	x	i	i	x	2.4	x
CC(C(=O)NCC(=O)Nc1ccc(F)c(F)c1F)N1CCN(c2ccc(O)cc2)CC1 (stereo unspecified)	12.7	u	i	2.6%	-1.6	8.5%
CCC(C(=O)N1CCCC1)n1nc(C)c2c(C)n(-c3ccccc3)nc2c1=O (stereo unspecified)	4.5	i	i	20.6µM*	0.1	-0.4%
Cc1c(-c2nc(N)nc(Nc3ccccc3F)n2)oc2ccccc12	21.1	i	16.4µM*	u	8.2	17.6%
FC(F)(F)c1nc2nc(Cl)c(Cl)nc2n1CCCN1CCOCC1	-56.9*	i	i	x	-18.8	x
Cc1cccc(NC(=O)COC(=O)c2ccc(S(=O)(=O)N3CCCCCC3)cc2)c1	3.6	i	16.4µM*	-2.2%	4.8	16.8%
CSc1nc2ccccc2cc1/C=C(\C#N)c1cccc(C)c1	-0.7	14.6µM*	14.6µM*	u	-4.8	10.3µM*
O=C(Cc1cccs1)Nc1nnc(SCC(=O)N2CCCCC2)s1	6.5	i	i	2.4%	3.6	-12.3%
N#Cc1ccc(S(=O)(=O)N2CCN(CC(=O)NCC3(N4CCOCC4)CCCCC3)CC2)cc1	6.6	i	i	-3.8%	5.8	19.9%
Cc1ncc(CN2CCCC(C(=O)Nc3ccc(-c4cscn4)cc3)C2)cn1 (stereo unspecified)	12.2	i	i	-1.6%	-2.1	-0.2%
CN1CCN(C(=O)c2ccc(C3SCC(=O)N3Cc3ccco3)cc2)CC1 (stereo unspecified)	-59.0*	i	i	-5.1%	0.5	-1.0%
CN1CCN(CCCN2c3ccccc3Sc3ccc(S(=O)(=O)N(C)C)cc32)CC1	-53.0*	i	20.6µM*	-38.3%	-23.2	u
CC1COCC(C)N1C(=O)c1cccnc1 (stereo unspecified)	-124.8*	i	i	x	0.5	x
CCOC(=O)C1=C(C)NC(=O)NC1c1ccoc1 (stereo unspecified)	40.7	i	i	-4.3%	-8.9	-0.8%
CCOC(=O)c1c(C)oc2nc(C)nc(NCCc3ccc(SC)cc3)c12	x	i	i	x	5.9	x
CCNC(=O)c1cc2c(=O)n3cccc(C)c3nc2n(CCc2ccccc2)c1=N	-13.9	u	i	u	-3.2	u
Cc1ccc2nc(-c3ccc(NS(=O)(=O)c4ccccc4)cc3)sc2c1	8.9	i	i	7.9%	12.6	u
CCc1cc(=O)oc2cc3occ(C)c3cc12	7.0	i	u	3.7%	-3.8	0.0%
CC(C)(C)NC(=O)COC(=O)c1ccccc1Nc1ccc(SC(F)F)cc1	-13.3	u	i	5.3%	4.7	u
Cc1cccc(NC(=O)CCN2CCCCC2)c1	17.1	i	i	-3.6%	-3.2	2.5%
